Hit rate of the full screen: of about 300,000 compounds, about 950 (0.32%) were called active. Shown is part of a subset that was picked to be rich in actives. Values without a mark were called inactive.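 Rule for the calls: active = mean activation of at least 10% of the iron chelator positive control signal, with at least half of replicates also reaching 10%; inconclusive = mean and replicate majority disagree about reaching 10%; inactive = mean and most replicates under 10%.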

Consider 59 molecules from PubChem BioAssay AID1910 (Broad Institute, 2009).

The nature of the experiment: hypoxia response element reporter activation – cell-based, U2OS HRE-luciferase, luminescence, primary screen (AID 1910). The conditions noted are these: hits give high values, screened at 7.5 µM (by protocol), normalized: DMSO 0%, desferrioxamine 100%.
For the molecule `O=C(Nc1ccc(S(=O)(=O)Nc2ncccn2)cc1)c1cncc(Br)c1`, the activation is -1.84%.

`COc1ccccc1C(=O)Nc1ccc(NC(=O)c2ccco2)c(C)c1`: the activation was 0.062%.

On to `CS(=O)(=O)c1ccc(Cl)c(NC(=O)COC(=O)c2cccc(S(=O)(=O)N3CCCC3)c2)c1`, for which the activation is 0.78%.

With `COc1cc(CNC2CCCC2)c(Br)cc1OCc1ccccc1`, the activation is -0.706%.

On to `C/C(=N\NC(=O)Cc1ccc(Cl)cc1)c1ccccn1`, for which the activation was 17.7% (active).

As for `Cc1cc(=O)[nH]c(SCC(=O)Nc2ccc(Br)cc2)n1`, the activation was 0.205%.

Regarding `CN1CCCC(OC(=O)COc2ccc(Br)cc2)C1` (centres undefined), the activation is -0.189%.

For the molecule `C/C=C/c1ccc(OCC(=O)OCC(=O)Nc2c(C)nn(-c3ccccc3)c2C)c(OC)c1`, the activation was 0.205%.

In the case of `CN(Cc1cccnc1)C(=O)c1cc(COc2ccc3ncccc3c2)on1`, the activation is 39.7% (active).

For the molecule `CCc1nnc(NS(=O)(=O)c2ccc(NC(=O)c3cccc(OC(F)(F)C(F)F)c3)cc2)s1`, the activation was -0.386%.

Regarding `COCCNC(=S)N(CCc1c(C)[nH]c2ccc(C)cc12)Cc1cccnc1`, the activation was 0.573%.

Regarding `O=C(CNC(=O)C12CC3CC(CC(C3)C1)C2)OCC(=O)N1CCCCC1`, the activation is -0.325%.

As for `O=C(NC1CC1)C(Cc1ccccc1)NS(=O)(=O)c1ccccc1F` (centres undefined), the activation is -30.3%.

In the case of `CC(NC(=O)c1ccccc1SCC(=O)N1CCCC1)c1ccccc1` (centres undefined), the activation is -0.504%.

Regarding `O=C(N/N=C/c1ccccc1O)C1CCCC1`, the activation was 0.236%.

For `CCN(CC)c1ccc(/C=N/Nc2nc(C)cc(C)n2)c(O)c1`, the activation is 1.77%.

`O=C(Nc1ccc(F)c([N+](=O)[O-])c1)C1CCCO1` (centres undefined): the activation is -0.403%.

In the case of `COc1cccc(N2CC(C(=O)NCc3n[nH]c(=O)c4ccccc34)CC2=O)c1` (centres undefined), the activation is 3.45%.

On to `CCN(CC)c1ccc(/C=N/NC(=O)c2cnccn2)c(O)c1`, for which the activation is 95.3% (active).

On to `O=C1CC2(CCN(C(=O)COc3ccc(F)cc3)CC2)Oc2ccccc21`, for which the activation is -0.0585%.

Take `CCCn1nc(C(=O)NNC(=O)CCOc2ccccc2OCC)c2ccccc2c1=O`: the activation is 0.594%.

Turning to `Oc1ccc(Br)cc1/C=N/Nc1ccccn1`, the activation is 90.5% (active).

`COc1ccccc1C1=CC(=O)CCC1`: the activation is 0.17%.

In the case of `CCN(CC(=O)Nc1c(F)cccc1F)C(=O)c1ccc(Sc2nncn2C)c([N+](=O)[O-])c1`, the activation was 0.52%.

On to `CC(C)CN(CC(C)C)C(=O)CN1c2cccc3cccc(c23)S1(=O)=O`, for which the activation was -19%.

On to `CC(=O)Nc1ccccc1NC(=O)c1cc(C)cc(C)c1`, for which the activation is -0.124%.

Turning to `CCCNC(=S)N1CCCC(c2nc3ccccc3[nH]2)C1` (centres undefined), the activation was 99.5% (active).

As to `COc1ccc(CCNC(=O)CSc2nc(-c3ccc(OC)c(OC)c3)ccc2C#N)cc1`, the activation was 225% (active).

For `COc1ccc(N2C(=O)CNC2=S)cc1`, the activation is -0.317%.

Regarding `O=C(Cc1ccc(Br)cc1)NCCc1ccccc1`, the activation was 0.0277%.

For `COc1ccc(-c2cc(C(F)(F)F)nc(SCC(=O)Nc3ccc4c(c3)OCO4)n2)cc1OC`, the activation was -1.49%.

In the case of `CCOc1ccc(NC(=O)c2ccc(NC(=O)CN3C(=O)C(=O)N(CC(C)C)C3=O)cc2)cc1`, the activation was -0.207%.

Take `COc1ccc2c(c1)O/C(=C\c1ccccc1O)C2=O`: the activation was 3.88%.

For `COc1ccccc1-c1cc(C(=O)NCCCn2ccnc2)no1`, the activation was 0.0935%.

Consider `COc1ccc(NC(=O)c2cccc(NC(=O)c3ccco3)c2)c(OC)c1`, for which the activation is 10.1% (active).

Consider `Cc1ccc(NC(=O)COC(=O)CNC(=O)c2ccc(Cl)cc2Cl)cc1S(=O)(=O)N1CCOCC1`, for which the activation is -0.357%.

`CC(C)COc1ccc(C(=O)OCC(=O)NCCC2=CCCCC2)cc1`: the activation was 0.818%.

For the molecule `Fc1ccc(-c2ccc(NCCN3CCOCC3)nn2)cc1`, the activation was 3.51%.

On to `Cc1cc(C)c(C)c(S(=O)(=O)Nc2cccnc2)c1C`, for which the activation was -0.0811%.

Take `Cc1ccc2nc(SCC(=O)N3CCN(c4ccccc4)CC3)nc(=O)n2c1`: the activation was -0.536%.

With `CCN(CCO)C(=S)Nc1cc(C(=O)OC)ccc1C(=O)OC`, the activation was -0.0671%.

For the molecule `Cc1nn(C)cc1C(=O)c1ccccc1`, the activation is 0.273%.

As to `CC1CC(C)CN(CCCNC(=O)Cn2ncc3c([nH]c4ccccc43)c2=O)C1` (centres undefined), the activation was -0.555%.

With `O=C(NCCCn1ccnc1)c1cc(-c2ccccc2)on1`, the activation is 35.8% (active).

Take `O=C(NCCCN1CCCC1=O)c1cccc(S(=O)(=O)NCc2ccccc2)c1`: the activation is -0.752%.

In the case of `Cc1cccc(C(=O)OC(C)C(=O)NC2CCCc3ccccc32)c1O` (centres undefined), the activation was -0.427%.

On to `COc1cc2c(cc1OC)/C(=C/C(=O)c1ccc(NC(C)=O)cc1)NCC2`, for which the activation was -0.377%.

With `COc1ccc(C(C#N)(CC(=O)O)c2cnccn2)cc1OC` (centres undefined), the activation is -0.732%.

For `COc1ccc(N2CC(C(=O)NCCN3C(=O)S/C(=C\c4cccnc4)C3=O)CC2=O)c(OC)c1` (centres undefined), the activation was 0.0693%.

With `CCS(=O)(=O)c1ccc(-c2cccc(NC(=O)c3ccc(Br)o3)c2)nn1`, the activation was -0.865%.

For the molecule `COc1cc(C2CC(=O)N3CN(Cc4ccccc4)CSC3=C2C#N)ccc1OCc1ccccc1` (centres undefined), the activation was 227% (active).

For `CC1C(=O)N2CCCc3cc(S(=O)(=O)NCc4ccc(F)cc4)cc1c32` (centres undefined), the activation is 2.62%.

With `CC(C)N(Cc1ccccc1)C(=O)COC(=O)c1ccccc1SCC(=O)N1CCCC1`, the activation is -0.658%.

For the molecule `CCOc1ccc(N(CC(=O)OC)S(=O)(=O)c2c(C)noc2C)cc1`, the activation is -0.196%.

In the case of `CCOC(=O)C1CCN(C(=O)COC(=O)C2CCN(S(=O)(=O)c3ccc4c(c3)OCCO4)CC2)CC1`, the activation is 0.496%.

Turning to `Oc1ccc(CN2CCN(c3ncccn3)CC2)cc1`, the activation is -0.81%.

Regarding `COc1cccc(-c2ccc(C#N)c(SCC(=O)NCCc3ccc(Cl)cc3)n2)c1`, the activation was -0.149%.

With `CN(C)CCNC(=O)c1[nH]nc2c1CCc1ccccc1-2`, the activation was 2.68%.

In the case of `CC(CN1CCCCC1)OC(=O)c1ccccc1Cl` (centres undefined), the activation was -0.0657%.
